D1 ag: human D1 receptor agonism. P21728. HEK293 T-REx D1 cells, calcium flux, agonist mode. activation, % at 2 µM. hit rate 1% among 360,000; in the data active = activation above about 30%
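Tetracycline-induced HEK293 TREx D1 cells, force-coupled to calcium signalling, were dye-loaded with a no-wash calcium kit. Compound was pin-added after a 10 s baseline. Fluorescence was read kinetically at 1 cycle/s for 180 s, with calcium rises flagged as agonism.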
D1 antag: antagonists of human D1 dopamine receptor; P21728; HEK293 TREx D1 cells, calcium flux, dopamine EC80; stronger effect = lower value; activity change, negative = inhibition, % at 10 µM; hit rate 3.2% among 360,000; AID 504652; in the data active = activity change below about -30%
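Cells carrying a force-coupled, tetracycline-inducible human D1 receptor report calcium flux. Each well gets a 10 s baseline, compound with 180 s monitoring, then an EC80 dopamine stimulus with a second 180 s kinetic read.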
DRD3 agonist: D3 dopamine receptor (human) agonism; P35462; D3R DiscoveRx beta-arrestin cells, luminescence, 90 min; max activation, %; hit rate 0.58% among 410,000; in the data active = max activation above about 30%
Target sequence (P35462 whole entry, looked up): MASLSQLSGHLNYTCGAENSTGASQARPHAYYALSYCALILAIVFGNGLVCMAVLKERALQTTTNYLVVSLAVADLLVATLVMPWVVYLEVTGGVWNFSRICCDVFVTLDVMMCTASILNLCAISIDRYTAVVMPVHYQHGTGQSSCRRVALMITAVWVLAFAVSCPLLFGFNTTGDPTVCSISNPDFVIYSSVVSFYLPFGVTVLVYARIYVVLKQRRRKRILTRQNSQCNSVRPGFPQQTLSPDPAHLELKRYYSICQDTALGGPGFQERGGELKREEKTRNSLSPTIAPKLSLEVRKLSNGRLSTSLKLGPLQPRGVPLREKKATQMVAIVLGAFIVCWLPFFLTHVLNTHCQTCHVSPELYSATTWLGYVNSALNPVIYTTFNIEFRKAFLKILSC
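Cells at 1500/well, incubated overnight, then treated with pinned compounds (dopamine as control) for 90 min at 37 degrees C. DiscoveRx reagent added for 30 - 60 minutes at room temperature; luminescence read.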
D3 antag: D3 dopamine receptor (human) antagonism. P35462. D3R cells, DiscoveRx beta-arrestin luminescence, antagonist mode; stronger effect = lower value. max response, negative = inhibition, %. hit rate 2.5% among 360,000. AID 652054; in the data active = max response below about -50%; inconclusive = no clear call, values can overlap the other calls
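Cells expressing the human receptor were seeded at 1500 cells/well, incubated overnight at 37 degrees C in 5% CO2, then exposed to library compounds with dopamine controls for 90 minutes at 37 degrees C before luminescent detection.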
D1 potentiator: potentiators of human D1 dopamine receptor; P21728; HEK293 TREx D1 cells, calcium flux, dopamine EC20 potentiation; potentiation, % at 10 µM; hit rate 0.036% among 360,000; in the data active = potentiation above about 30%
Large screens that a line does not name were inactive; ! = repeats disagree. This is a sample that favours compounds with a hit; in the whole collection about 6% have one here.

Cc1cc(C)cc(OCCn2c(C3CC(=O)N(c4ccccc4Cl)C3)nc3ccccc32)c1 (centres undefined)	none (no result: D3 antag)
Cc1ccc(C(=O)C2CCN(CC(=O)Nc3ccc4c(c3)OCCO4)CC2)cc1	D3 antag -70
CCOC(=O)N1CCN(/C=C(\C#N)c2nc3ccccc3s2)CC1	D1 ag 32.1
Cc1cccc(NC(=O)NC2CC3CCC(C2)N3Cc2ccco2)c1 (centres undefined)	none
C=C1c2c(Cl)ccc(O)c2C(O)=C2C(=O)[C@]3(O)C(O)=C(C(N)=O)C(=O)[C@@H](N(C)C)[C@@H]3[C@@H](O)[C@H]12	none (no result: D1 ag, D1 antag, D3 antag, D1 potentiator)
CC(=O)N1CCc2cc(S(=O)(=O)NC(Cc3ccccc3)C(=O)NCc3ccccc3Cl)ccc21 (centres undefined)	none (no result: D3 antag)
CCOc1ccccc1N/C(=C(/C(Cl)=C(Cl)Cl)[N+](=O)[O-])n1cncn1	D1 antag -38.7, D3 antag inconclusive
CN(C)c1ccc(NS(=O)(=O)c2ccc(-c3csnn3)cc2)cc1	D1 ag 30, D3 antag inconclusive
COc1ccc(Nc2ccc3c(c2)=NC2(CCCCC2)[N+]=3[O-])cc1	D3 antag -67.9
N=C1SC(CC(=O)Nc2ccccc2[N+](=O)[O-])C(=O)N1c1ccccc1 (centres undefined)	D3 antag -62
Cc1ccc(NC(=O)CN(C)C(=O)c2cccc(-n3cccc3)c2)cc1	D1 antag -39.5
O=C(NCCc1ccc(Cl)cc1)c1cc(-c2ccccc2)n[nH]1	D1 antag -31 (no result: D3 antag)
COc1ccc(NC(=O)Nc2ccc3c(c2)N(C)C(=O)CS3)cc1Cl	D1 antag -32.8
O=C(CN1C(=O)c2ccccc2S1(=O)=O)NC1CC2CCC1C2 (centres undefined)	D1 antag -73 (no result: D1 potentiator)
COc1ccc(N=C2S/C(=C\c3ccc(N4CCOCC4)o3)C(=O)N2CCc2c[nH]c3ccccc23)cc1	D1 antag -30 (no result: DRD3 agonist, D3 antag)
Cc1cccc(NC(=S)NC(=O)c2cc(-c3ccccc3)nc3ccccc23)c1	D3 antag -53.6
CCOCCCn1c(=N)c(C(=O)NCc2cccnc2)cc2c(=O)n3cc(C)ccc3nc21	D1 ag 34.0 (no result: D3 antag)
COc1ccccc1NC(=O)c1ccc(NC(=O)COC(=O)C2CC2C)cc1 (centres undefined)	D1 antag -43
COC1=C(Nc2ccc(O)cc2)C(=O)c2ccccc2C1=O	none
O=C1C(Nc2ccccc2)=C/C(=N/S(=O)(=O)c2cccs2)c2ccccc21	D3 antag -85.4
CCCCn1nnnc1C(c1cc2ccccc2o1)N1CCN(c2ncccc2C#N)CC1 (centres undefined)	none (no result: D1 ag, D1 antag, D1 potentiator)
CC(Sc1n[nH]c(-c2ccccc2)n1)C(=O)c1c(N)n(C)c(=O)n(C)c1=O (centres undefined)	none
COc1ccc(-c2cc(C(F)(F)F)nc(N3CCCCCC3)n2)cc1	none
CCOc1ccc(-n2c(=O)cc(N3CCN(c4ccc(F)cc4)CC3)[nH]c2=O)cc1	D3 antag -114
CCOc1ccccc1NS(=O)(=O)c1ccc(-c2cnc(C3CC3)o2)cc1	D1 antag -37.7!
COC(=O)C[C@@H]1CC[C@H](NS(=O)(=O)c2ccccc2F)[C@@H](CO)O1	none (no result: D1 ag, D1 antag, D1 potentiator)
Oc1c(Cl)cc(Cl)cc1/C=N/NC(=S)NC1CC2C=CC1C2 (centres undefined)	D3 antag -85.4
CN(Cc1ccccc1)c1ccc(-c2nc(-c3ccccn3)no2)cc1[N+](=O)[O-]	DRD3 agonist 34 (no result: D3 antag)
CCOc1ccc(CN2CCCC(CO)(Cc3ccc(F)cc3)C2)cc1 (centres undefined)	none
CN(C)CCCN(C(=O)c1cccs1)c1nc2ccc(F)cc2s1	none (no result: D3 antag)
CC(O)(P(=O)(O)O)P(=O)(O)O	none (no result: D1 ag, D1 antag, D1 potentiator)
COCC(=O)N1CCC2CC1c1c(-c3ccc(C(F)(F)F)cc3)cccc12 (centres undefined)	D3 antag inconclusive (no result: D1 ag, D1 antag, D1 potentiator)
C[C@@H]1CN([C@@H](C)CO)C(=O)Cc2cc(NC(=O)Nc3cccc4ccccc34)ccc2O[C@@H]1CN(C)Cc1ccc(C(F)(F)F)cc1	D3 antag -61 (no result: D1 ag, D1 antag, D1 potentiator)
Cc1cc(C2=CC(=O)C[C@H](c3ccc(F)cc3)C2)ccc1F	none (no result: D1 ag, D1 antag, D1 potentiator)
O=C1CC(c2cccc(Cl)c2)CC(O)=C1C=NCCCO (centres undefined)	D3 antag -90
CS(=O)(=O)Nc1ccc(C(=O)NCCSC2CCCCC2)cc1	none
CSc1ccc(CNc2nc3ccccc3n3cnnc23)cc1	none
CC(CN1CCCCC1)OC(=O)Cc1ccc(Cl)cc1 (centres undefined)	D3 antag -58.3
O=C(Nc1cccc(Cl)c1Cl)c1cc2nc(-c3ccc(Cl)cc3)cc(C(F)(F)F)n2n1	none (no result: D3 antag)
Cc1ccc(NC(=O)c2sc3nc[nH]c(=O)c3c2C)cc1Cl	none (no result: D3 antag)
Cn1nc(C(F)(F)F)c(-c2ccc(Br)cc2)c1NC(=O)c1ccco1	none
O=S(=O)(NCc1ccccc1Cl)c1ccc(-n2cnnn2)cc1	none
Cc1ccc(NC(=O)N2CCCCCC2)cc1	none
CCOC(=O)N1CCN(Cc2nc(-c3cccc(C)c3)no2)CC1	D1 antag -31.3
Cc1ccc(NC(=O)Cn2nc([N+](=O)[O-])c(Br)c2C)cc1C	D1 antag -33
CCOC(=O)c1cc2cc(CC(=O)c3ccc(OCC)cc3O)ccc2o1	none
NC(=O)C1CCN(C(=O)c2ccccc2NC(=O)c2nsc3ccccc23)CC1	none (no result: D3 antag)
Clc1ccc(CN2CCC(c3nc4ccc(Cl)cc4[nH]3)CC2)cc1	D3 antag -74
CCOc1ccccc1-c1nc(-c2cc3ccccc3nc2OC)no1	DRD3 agonist 34
Cc1[nH]n2c(=O)cc(-c3ccc([N+](=O)[O-])cc3)nc2c1-c1ccccc1	D3 antag -81 (no result: D1 ag, D1 antag, D1 potentiator)
COc1cc(C(F)(F)F)ccc1C(=O)NCCc1ccco1	none
CCOC(=O)N1CCN(C(=O)CCn2c(=O)[nH]c3ccsc3c2=O)CC1	none
O=C(CN1CCC(n2nnc3cc(F)ccc32)CC1)NC1CCCCC1	D3 antag -85.5
COc1ccc(N(CC(=O)Nc2ccccc2C(=O)N2CCCC2)S(C)(=O)=O)cc1	none
COc1ccc(S(=O)(=O)NCCc2sc(-c3cccc(C)c3)nc2C)cc1	none (no result: D3 antag)
Cc1ccc(CCNC(=O)c2cc(-c3ccccc3)n[nH]2)cc1	none (no result: D3 antag)
CCCCCc1cc(=O)oc2c(C(CCN(CC)CC)c3ccc(OC)cc3)c(OC)cc(OC)c12 (centres undefined)	D1 ag 40, D1 antag -39

Compound activity (PubChem)
